Tb PFK block = T. brucei PFK enzyme inhibition; Potency, µM (doses to about 57.5 µM), inactives show at the highest dose activity, negative = inhibition, actives largely listed as inhibitors; AID 485367; 330,000 tested, 0.17% active; T. brucei PFK, ADP-Glo luminescence;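 also: potency is read from the fitted curve at half-maximal effect; 0% = uninhibited 1x PFK enzyme wells and -100% = no-enzyme wells; nearly all actives have a fitted effect of over 60% in size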
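ADP-Glo luminescence quantified ADP after 45 min at room temperature, with 1.25 nM T. brucei PFK, 0.1 mM ATP and 0.5 mM fructose-6-phosphate in pH 8.0 TEA buffer. qHTS titrations up to 57 µM; curves classified by quality.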
TDP1 inh = blocks human tyrosyl-DNA phosphodiesterase 1; Q9NUW8; recombinant TDP1, AlphaScreen DNA substrate cleavage; Potency, µM (series often up to 130 µM), without a hit: at the top dose activity change, negative = inhibition, actives largely listed as inhibitors; 350,000 tested, 0.28% active; AID 485290; also: potency is read from the fitted curve at half-maximal effect; % is scaled to controls: 0 for no effect and ±100 for the full control effect; nearly all actives have a fitted effect of over 40% in size
Target sequence (Q9NUW8 whole entry, looked up): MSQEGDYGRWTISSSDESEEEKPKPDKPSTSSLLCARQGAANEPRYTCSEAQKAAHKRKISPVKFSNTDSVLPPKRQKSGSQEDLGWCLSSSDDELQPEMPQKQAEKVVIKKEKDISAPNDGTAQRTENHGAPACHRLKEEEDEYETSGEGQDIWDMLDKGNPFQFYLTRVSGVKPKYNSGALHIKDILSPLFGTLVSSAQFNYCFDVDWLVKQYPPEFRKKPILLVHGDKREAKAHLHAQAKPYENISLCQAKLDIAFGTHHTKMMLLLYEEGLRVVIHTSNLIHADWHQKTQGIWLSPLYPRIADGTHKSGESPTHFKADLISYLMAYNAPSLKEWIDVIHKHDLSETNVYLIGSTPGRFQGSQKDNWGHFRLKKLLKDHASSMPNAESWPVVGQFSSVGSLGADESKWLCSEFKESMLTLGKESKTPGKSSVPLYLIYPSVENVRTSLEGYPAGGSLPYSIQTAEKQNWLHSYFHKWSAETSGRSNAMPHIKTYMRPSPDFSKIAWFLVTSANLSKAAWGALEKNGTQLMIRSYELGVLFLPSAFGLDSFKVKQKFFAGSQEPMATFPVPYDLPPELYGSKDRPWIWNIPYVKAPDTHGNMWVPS
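Signal: AlphaScreen proximity between streptavidin donor and anti-FITC acceptor beads on intact substrate. Reaction: Tdp1 1 nM, substrate 15 nM final, 5 min RT after 15 min compound preincubation.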
PLK1 PBD block = blocks phosphopeptide binding to human PLK1 polo-box domain. Potency, µM, for inactives: max response, negative = inhibition, most hits filed as inhibitors. Plk1 PBD binding of FITC phosphopeptide, fluorescence polarization. P53350. 360,000 tested, 2.8% active; also: potency is read from the fitted curve at half-maximal effect; series mostly up to about 57 µM; % is scaled to controls: 0 for no effect and ±100 for the full control effect; nearly all actives have a fitted effect of over 65% in size
S-ASM inh = blocks human secretory acid sphingomyelinase; P17405; placental ASM, HMU-PC fluorogenic substrate, 60 min; Potency, µM (doses to about 57.5 µM), inactives show at the highest dose activity change, negative = inhibition, usual class: inhibitors; 340,000 tested, 0.006% active; AID 504937; also: potency is read from the fitted curve at half-maximal effect
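Human placenta-derived ASM preincubated with compound 10 min at room temperature, then reacted with 9 uM (final) fluorogenic HMU-PC substrate for 60 min at 37 C. Stop solution raises pH to 10; fluorescence read at Ex 386/Em 447 nm.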
Pin1 inhibitor = blocks the human prolyl isomerase Pin1 | AID 504891 | Q13526 | Pin1 FP peptide displacement, HiFluor488, 10 min | Potency, µM (doses to about 115 µM), for inactives: at the top dose activity, negative = inhibition, hits mostly inhibitors | 390,000 tested, 0.009% active; active = well fitted inhibition curve with a large enough effect in the polarisation, with a control signal flat, not every such curve was filed as active; inconclusive = small, poorly fitted or top-dose-only effect, or effect the other way, or a change in a side signal; inactive = no such curve, though single readings can be large or run the other way; the % refers to the polarisation; also: potency is read from the fitted curve at half-maximal effect; % is scaled to controls: 0 for no effect and ±100 for the full control effect
VDR inhibitor = vitamin D3 receptor (human) inhibition; P11473; VDR-SRC2-3 peptide fluorescence polarization, 2 h; Potency, µM, without a hit: max response, negative = inhibition, actives largely listed as inhibitors; 400,000 tested, 0.93% active; AID 504847; also: potency is read from the fitted curve at half-maximal effect; % is scaled to controls: 0 for no effect and ±100 for the full control effect
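FP read-out; VDR + SRC2-3 coactivator peptide; 23 nl compound by pintool; 2 h RT incubation; reagents held at 4 deg C, protected from light.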
USP1-UAF1 confirm = blocks human USP1/UAF1 cleavage of Ub-Rhodamine. shares compounds with VDR inhibitor. Ub-Rhodamine cleavage, fluorescence kinetic read. Potency, µM (top dose mostly 56.8 µM), without a hit: top-dose activity change, negative = inhibition, most hits filed as inhibitors. 50 tested, 50% active
VDR inh confirm = confirmation of human vitamin D receptor inhibitors | shares compounds with VDR inhibitor | VDR-coactivator inhibition assay, qHTS confirmation | Potency, µM, actives largely listed as inhibitors | 840 tested, 89% active; also: potency is read from the fitted curve at half-maximal effect
VDR FP = VDR (human) coactivator binding inhibition, fluorescein polarization. shares compounds with VDR inhibitor. VDR-coactivator binding, fluorescein fluorescence polarization. Potency, µM (titrated, usually from 57.1 µM), without a hit: top-dose activity change, negative = inhibition, most hits filed as inhibitors. 840 tested, 48% active; also: potency is read from the fitted curve at half-maximal effect
VDR bla = VDR (human) inhibition, cell-based beta-lactamase validation; shares compounds with VDR inhibitor; VDR beta-lactamase reporter cells, FRET ratio; cells co-treated with VDR agonist LG190178; Potency, µM (doses to about 46.1 µM), without a hit: at the top dose activity change, negative = inhibition, hits mostly inhibitors; 840 tested, 23% active; also: potency is read from the fitted curve at half-maximal effect; % is scaled to controls: 0 for no effect and ±100 for the full control effect
VDR viability = cytotoxic in counter-screen for VDR inhibitors; shares compounds with VDR inhibitor; cytotoxicity counter-screen, cell viability, qHTS; Potency, µM (titrated, usually from 48.3 µM), for inactives: top-dose activity change, negative = cytotoxicity, most hits filed as cytotoxic; 840 tested, 18% active; AID 602204;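 also: potency is read from the fitted curve at half-maximal effect; plate controls were DMSO for no effect and high-concentration cycloheximide for full effect; nearly all actives have a fitted effect of over 75% in size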
* marks the source's active call; other numbers are inactive results; u = inconclusive; x = not tested or not shown; [ ] = remark or other dose. An excerpt weighted towards active compounds, which were near 3.1% of everything screened. Unless noted, calls follow the shape of the dose curve; as a rule, active = well fitted curve in the direction sought with a large enough effect; inconclusive = small, poorly fitted or top-dose-only effect, or another doubt; inactive = no such curve, though single readings can be large; an effect the other way counts as inactive or inconclusive.

SMILES	Tb PFK block	TDP1 inh	PLK1 PBD block	S-ASM inh	Pin1 inhibitor	VDR inhibitor	VDR inh confirm	VDR FP	VDR bla	VDR viability	others
CCCCOC(=O)NS(=O)(=O)c1sc(CC(C)C)cc1-c1ccc(Cn2c(CC)nc3c(C)cc(C)nc32)cc1	3%	11%	x	x	x	-3%	x	x	x	x	USP1-UAF1 confirm=u
O=C(O)c1ccc(N=Cc2c(O)ccc3ccccc23)cc1	-7%	x	-16%	1%	22%	-7%	x	x	x	x
O=C1NN(c2ccc(F)c(Cl)c2)C(=O)/C1=C\c1cccc(OC(=O)c2cccs2)c1	2%	7%	1.1µM*	-17%	x	22µM*	11*	u	-18%	-9%
CCOC(=O)c1sc(NC(=O)c2ccncc2)c(C#N)c1C	22%	8%	3.8µM*	-2%	30%	45µM*	3.8*	u	5%	u
O=C(COc1ccccc1F)Nc1ccc2nc(SCC(=O)N3CCOCC3)sc2c1	x	2%	x	x	-8%	12%	x	x	x	x
CS(=O)(=O)c1ccc(S(=O)CC(=O)OCc2ccccc2)c([N+](=O)[O-])c1 (stereo not drawn)	-25%	5%	2.4µM*	-1%	0%	18µM*	9.5*	13µM*	u	21µM*
COCCNC(=S)NNC(=O)c1ccco1	-1%	4%	-7%	8%	-11%	-9%	x	x	x	x
CCN(CC)c1ccc(NC(=O)COc2ccccc2C#N)cc1S(=O)(=O)Nc1ccccc1OC	-7%	3%	5.3µM*	-1%	6%	79µM*	9.5*	u	0%	17%
Cc1ccc(C)c(NC(=O)CSc2cn(CC(=O)N3CCCCC3)c3ccccc23)c1	x	-3%	x	x	4%	0%	x	x	x	x
COc1ccc(NC(=O)C(=O)NCC2(c3ccccc3)CCCC2)c(OC)c1	x	-5%	x	x	-1%	-2%	x	x	x	x
CC(=O)Nc1cc(C(=O)NCc2ccc(F)cc2)ccc1Sc1ccc(C)cc1	x	8%	x	x	51%	8%	x	x	x	x
CC1C(=O)N2CCCc3cc(S(=O)(=O)Nc4ccc(Br)cc4F)cc1c32 (stereo not drawn)	x	5%	x	x	-5%	-4%	x	x	x	x
O=C(NCc1ccccc1)n1cc(P(=S)(c2ccccc2)c2ccccc2)c2ccccc21	x	0%	x	x	0%	x	x	x	x	x
COc1ccc(/C=C2\COc3ccccc3C2=O)cc1OC	1%	2%	27µM*	-1%	-1%	u	22*	16µM*	u	u
COc1cc(OC)c(/C=C/c2nccc3ccccc23)c(OC)c1	x	x	x	x	x	x	8.9*	1.6µM*	21µM*	u
O=C1Nc2ccc(Br)cc2C1=Nc1cccnc1	-8%	x	u	0%	-4%	25µM*	9.5*	-19%	17%	u
